The subject of this experiment is Vero E6 infected with SARS-CoV-2. As to the kind of experiment: inhibition of SARS-CoV-2 cytopathic effect; higher = more antiviral protection, active = above 15. Particulars: 10000 nM; 48 h.
As for `O=C(O)c1ccccc1-c1ccc(C(F)(F)F)cc1` [xenalipin], the “inhibition of SARS-CoV-2 cytopathic effect” value (“inhibition” for short) is -2.23% (inactive).

Turning to `Oc1cc2c(cc1O)[C@H](Cc1cccc3ccccc13)NCC2`, the “inhibition” value was -2.59% (inactive).

On to `CCOC(=S)SSC(=S)OCC` [dixanthogen], for which the “inhibition” value was 1.23% (inactive).

As for `C=CCNc1c(O)cc2c(O)c1C[C@@H](C)C[C@H](OC)[C@H](O)[C@@H](C)/C=C(\C)[C@H](OC(N)=O)[C@@H](OC)/C=C\C=C(/C)C(=O)N2` [retaspimycin], the “inhibition” value is 8.73% (inactive).

As to `C=C[C@@H]1C[C@]1(NC(=O)[C@@H]1C[C@@H](Oc2ncc(OC)c3ccc(Cl)cc23)CN1C(=O)[C@@H](NC(=O)OC(C)(C)C)C(C)(C)C)C(=O)NS(=O)(=O)C1CC1` [asunaprevir], the “inhibition” value is -1.88% (inactive).

In the case of `O=C(Nc1ccccc1C(=O)Nc1ccc(CCO)cc1)c1ccc([N+](=O)[O-])cc1`, the “inhibition” value was -1.2% (inactive).

Turning to `Nc1ccc(S(=O)(=O)Nc2ccnn2-c2ccccc2)cc1` [sulfaphenazole], the “inhibition” value was -0.83% (inactive).

With `CO/N=C(\C(=O)N[C@@H]1C(=O)N2C(C(=O)O)=C(CSc3nc(C)c(CC(=O)O)s3)CS[C@H]12)c1csc(N)n1` [cefodizime], the “inhibition” value was -4.2% (inactive).

`C[C@H](CCC(=O)O)[C@H]1CC[C@H]2[C@@H]3C[C@H](O)[C@@H]4C[C@H](O)CC[C@]4(C)[C@H]3CC[C@]12C` [Hyodeoxycholic acid (HDCA)]: the “inhibition” value was -1.93% (inactive).

For `CC1=C(/C=C/C(=C/C=C/C(C)=C/C(=O)O)c2ccc(C)cc2)C(C)(C)CCC1`, the “inhibition” value is 6.23% (inactive).

Regarding `NC(N)=Nc1nc(CSCC/C(N)=N/S(N)(=O)=O)cs1` [Famotidine], the “inhibition” value is -0.45% (inactive).

`Cc1cc(-c2nc(C(=O)Nc3cn(C4CCOCC4)nc3C(N)=O)co2)ccn1`: the “inhibition” value is -5.6% (inactive).

With `COc1ccc(-c2cc(C(F)F)nn2-c2ccc(S(N)(=O)=O)cc2)cc1F` [deracoxib], the “inhibition” value is 2.18% (inactive).

On to `CSC[C@H](N)C(=O)O` [S-methylcysteine], for which the “inhibition” value is 0.31% (inactive).

For `CS(=O)(=O)c1ccc([C@@H](O)[C@@H](CF)NC(=O)C(Cl)Cl)cc1` [florfenicol], the “inhibition” value was -0.52% (inactive).

For `CC1(C)CCC(C)(C)c2cc(Cn3cccn3)c(/C=C/c3ccc(C(=O)O)cc3)cc21` [palovarotene], the “inhibition” value is 2.48% (inactive).

As for `O=C(O)[C@H](Cc1c[nH]c2ccccc12)N1C(=O)c2ccccc2C1=O`, the “inhibition” value was 0.14% (inactive).

`Cc1cc(C(=O)Nc2nc3cccc(Cl)c3n2[C@@H]2CCCCN(C(=O)/C=C/CN(C)C)C2)ccn1`: the “inhibition” value was 10.4% (inactive).

Take `N[C@H]1CC[C@H](N[C@@H]2C[C@H]2c2ccccc2)CC1`: the “inhibition” value was 1.79% (inactive).

With `CNC(=O)[C@@H](NC(=O)[C@H](CC(C)C)[C@H](O)C(=O)NO)C(C)(C)C` [marimastat], the “inhibition” value was -13.7% (inactive).

In the case of `CC(=O)N[C@@H](CC(=O)O)C(=O)N[C@@H](CCC(=O)O)C(=O)O` [spaglumic-acid], the “inhibition” value was -1.24% (inactive).

With `C=CC(=O)c1ccc2ccccc2c1` [JAK3-inhibitor-V], the “inhibition” value is 1.9% (inactive).

For the compound `Nc1nc(N)nc(-c2cc(Cl)ccc2Cl)n1` [irsogladine], the “inhibition” value was -0.24% (inactive).

Take `S=C=Nc1ccc(N=C=S)cc1` [bitoscanate]: the “inhibition” value was -2.58% (inactive).

Turning to `COc1ccc(-c2oc3c(CC=C(C)C)c(O)cc(O)c3c(=O)c2O)cc1` [icaritin], the “inhibition” value is 2.24% (inactive).

`C[C@@H]1CN(c2c(F)c(N)c3c(=O)c(C(=O)O)cn(C4CC4)c3c2F)C[C@H](C)N1` [sparfloxacin]: the “inhibition” value was -2.31% (inactive).

As to `CN(C)c1cccc(-c2c3c(=O)n(-c4ccccc4Cl)[nH]c3cc(=O)n2C)c1`, the “inhibition” value was 9.86% (inactive).

Turning to `Cc1ncc(CSSCc2cnc(C)c(O)c2CO)c(CO)c1O` [pyritinol], the “inhibition” value is 0.94% (inactive).

Regarding `CCCN(CCC)[C@H]1CCc2ccc(O)cc2C1` [7-hydroxy-DPAT], the “inhibition” value is 0.48% (inactive).

For the compound `CN(C)Cc1c(C(=O)NCCOc2ccc(C(=O)NO)cc2)oc2ccccc12`, the “inhibition” value was -26.9% (inactive).

In the case of `CCn1c(-c2nonc2N)nc2cncc(C(=O)N3CC[C@H](N)C3)c21`, the “inhibition” value is -2.39% (inactive).

With `CC1(C)OC[C@@H](COC(=O)CCc2ccc(OC[C@@H](O)CNCCNC(=O)N3CCOCC3)cc2)O1` [landiolol], the “inhibition” value is -1.67% (inactive).

Take `C[C@@H](NC(=O)c1ncnc(N)c1Cl)c1ncc(C(=O)Nc2cc(C(F)(F)F)c(Cl)cn2)s1`: the “inhibition” value was -1.31% (inactive).

Source of the values: the supplement of paper PMC13380429.
